# ± gives the standard deviation of the averaged measurements. Of roughly 5,400 targets only a part is listed; those with the largest changes were picked by preference.
# Target: T1, NUFIP2 (UniProt Q7Z417)
# T1 sequence (whole entry): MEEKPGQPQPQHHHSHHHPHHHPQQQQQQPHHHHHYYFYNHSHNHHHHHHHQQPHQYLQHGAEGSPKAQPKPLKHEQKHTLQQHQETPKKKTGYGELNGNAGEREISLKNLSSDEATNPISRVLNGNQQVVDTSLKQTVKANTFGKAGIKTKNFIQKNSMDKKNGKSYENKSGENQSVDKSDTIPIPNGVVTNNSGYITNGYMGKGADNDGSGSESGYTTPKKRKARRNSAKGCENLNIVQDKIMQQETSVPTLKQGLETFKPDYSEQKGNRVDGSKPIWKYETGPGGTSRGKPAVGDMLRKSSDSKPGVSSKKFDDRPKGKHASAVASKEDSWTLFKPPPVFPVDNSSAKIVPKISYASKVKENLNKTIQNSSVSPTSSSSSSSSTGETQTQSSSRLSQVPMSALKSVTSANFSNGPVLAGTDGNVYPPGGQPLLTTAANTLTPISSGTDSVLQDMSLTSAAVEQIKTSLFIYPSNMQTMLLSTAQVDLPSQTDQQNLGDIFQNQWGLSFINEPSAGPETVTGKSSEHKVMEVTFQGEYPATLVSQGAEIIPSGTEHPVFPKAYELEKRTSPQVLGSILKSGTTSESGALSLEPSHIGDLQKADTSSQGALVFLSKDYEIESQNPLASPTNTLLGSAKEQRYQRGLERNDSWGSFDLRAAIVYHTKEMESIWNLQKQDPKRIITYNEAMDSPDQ
# Experiment: NP40-soluble protein abundance relative to vehicle (solubility fold change) (ratio); higher = more soluble protein in presence of GTP
# Procedure: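 Solubility proteome profiling in Jurkat crude lysate. Lysate was treated with Mg-GTP (0.1-10 mM) for 10 min at room temperature and 3 min at 37 °C, then solubilised with 0.8% NP40 and benzonase, followed by ultracentrifugation. Proteins were quantified by TMT10 LC-MS/MS; the value is the NP40-soluble abundance relative to the NP40-processed vehicle, from 3 independent experiments.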
smiles,measurement,setting,value
Nc1nc2c(ncn2[C@@H]2O[C@H](COP(=O)(O)OP(=O)(O)OP(=O)(O)O)[C@@H](O)[C@H]2O)c(=O)[nH]1 [guanosine triphosphate],NP40-soluble protein abundance,concentration: 0.1mM,0.964 ± 0.079
same,NP40-soluble protein abundance,concentration: 0.5mM,0.977 ± 0.14
same,NP40-soluble protein abundance,concentration: 1mM,1.06 ± 0.12
same,NP40-soluble protein abundance,concentration: 2mM,1.07 ± 0.15
same,NP40-soluble protein abundance,concentration: 4mM,1.17 ± 0.15
same,NP40-soluble protein abundance,concentration: 6mM,1.21 ± 0.15
same,NP40-soluble protein abundance,concentration: 8mM,1.28 ± 0.089
same,NP40-soluble protein abundance,concentration: 10mM,1.34 ± 0.13

# From the supplement of paper PMC6411743
